According to the supplement of paper PMC6897291:
Where a name gives a salt, the structure may show the parent alone.

How the values were obtained:
U-2932 [1] = experiment: growth inhibition by drug alone (1 - RLU/untreated control) (fraction); higher = stronger inhibition; settings: 177Lu-lilotomab satetraxetan 0 ug/ml
In short: (§1)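 Compound doses on the pre-printed Selleck Cambridge Cancer Compound library plates were 10/100 nM for RIVA cells and 10/1,000 nM for U-2932 cells, seeded at 3,000 cells/well. Before seeding, cells were washed after 18 h with or without a radiolabelled anti-CD37 antibody conjugate (~600 MBq/mg; 0.5 µg/ml RIVA, 1 µg/ml U-2932). Growth inhibition was derived from RealTime-Glo luminescence relative to untreated no-drug control wells. Readings were taken daily starting on day 3, each after 1 h at 37°C, and each well's RLU was divided by the mean of 48 such wells per plate and subtracted from 1.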

RIVA [2] = experiment: as above; settings: 177Lu-lilotomab satetraxetan 0 ug/ml
In short: as §1

U-2932 [3] = experiment: growth inhibition by drug plus 177Lu-lilotomab satetraxetan (1 - RLU/untreated control) (fraction); higher = stronger inhibition; settings: 177Lu-lilotomab satetraxetan 1 ug/ml
In short: as §1

RIVA [4] = experiment: as above; settings: 177Lu-lilotomab satetraxetan 0.5 ug/ml
In short: as §1

Compound	growth inhibition by drug alone (U-2932 [1]; 10 nM, time (day): 3)	growth inhibition by drug alone (U-2932 [1]; 10 nM, time (day): 4)	growth inhibition by drug alone (U-2932 [1]; 10 nM, time (day): 5)	growth inhibition by drug alone (U-2932 [1]; 10 nM, time (day): 6)	growth inhibition by drug alone (U-2932 [1]; 1000 nM, time (day): 3)	growth inhibition by drug alone (U-2932 [1]; 1000 nM, time (day): 4)	growth inhibition by drug alone (U-2932 [1]; 1000 nM, time (day): 5)	growth inhibition by drug alone (U-2932 [1]; 1000 nM, time (day): 6)	growth inhibition by drug alone (RIVA [2]; 10 nM, time (day): 3)	growth inhibition by drug alone (RIVA [2]; 10 nM, time (day): 4)	growth inhibition by drug alone (RIVA [2]; 10 nM, time (day): 5)	growth inhibition by drug alone (RIVA [2]; 10 nM, time (day): 6)	growth inhibition by drug alone (RIVA [2]; 100 nM, time (day): 3)	growth inhibition by drug alone (RIVA [2]; 100 nM, time (day): 4)	growth inhibition by drug alone (RIVA [2]; 100 nM, time (day): 5)	growth inhibition by drug alone (RIVA [2]; 100 nM, time (day): 6)	growth inhibition by drug plus 177Lu-lilotomab satetraxetan (U-2932 [3]; 10 nM, time (day): 3)	growth inhibition by drug plus 177Lu-lilotomab satetraxetan (U-2932 [3]; 10 nM, time (day): 4)	growth inhibition by drug plus 177Lu-lilotomab satetraxetan (U-2932 [3]; 10 nM, time (day): 5)	growth inhibition by drug plus 177Lu-lilotomab satetraxetan (U-2932 [3]; 10 nM, time (day): 6)	growth inhibition by drug plus 177Lu-lilotomab satetraxetan (U-2932 [3]; 1000 nM, time (day): 3)	growth inhibition by drug plus 177Lu-lilotomab satetraxetan (U-2932 [3]; 1000 nM, time (day): 4)	growth inhibition by drug plus 177Lu-lilotomab satetraxetan (U-2932 [3]; 1000 nM, time (day): 5)	growth inhibition by drug plus 177Lu-lilotomab satetraxetan (U-2932 [3]; 1000 nM, time (day): 6)	growth inhibition by drug plus 177Lu-lilotomab satetraxetan (RIVA [4]; 10 nM, time (day): 3)	growth inhibition by drug plus 177Lu-lilotomab satetraxetan (RIVA [4]; 10 nM, time (day): 4)	growth inhibition by drug plus 177Lu-lilotomab satetraxetan (RIVA [4]; 10 nM, time (day): 5)	growth inhibition by drug plus 177Lu-lilotomab satetraxetan (RIVA [4]; 10 nM, time (day): 6)	growth inhibition by drug plus 177Lu-lilotomab satetraxetan (RIVA [4]; 100 nM, time (day): 3)	growth inhibition by drug plus 177Lu-lilotomab satetraxetan (RIVA [4]; 100 nM, time (day): 4)	growth inhibition by drug plus 177Lu-lilotomab satetraxetan (RIVA [4]; 100 nM, time (day): 5)	growth inhibition by drug plus 177Lu-lilotomab satetraxetan (RIVA [4]; 100 nM, time (day): 6)
NC(=O)c1ccc(I)c([N+](=O)[O-])c1 [Iniparib (BSI-201)]	-0.0132	-0.0395	-0.0441	-0.012	-0.105	-0.0771	-0.0716	-0.0297	-0.235	-0.257	-0.288	-0.389	-0.378	-0.352	-0.395	-0.471	-0.0638	-0.00415	0.0467	0.129	-0.0685	-0.00507	0.0384	0.191	0.437	0.491	0.504	0.513	0.436	0.495	0.516	0.523
COc1ccc(S(=O)(=O)Nc2cccnc2Nc2ccc(O)cc2)cc1	0.0231	-0.0101	-0.0159	0.0329	0.889	0.918	0.932	0.948	-0.0856	-0.157	-0.215	-0.37	-0.353	-0.364	-0.406	-0.581	-0.0595	0.0116	0.0522	0.105	0.896	0.923	0.934	0.956	0.454	0.511	0.525	0.533	0.416	0.502	0.51	0.5
COc1cc2ncnc(Nc3ccc(Oc4ccccc4)cc3)c2cc1OC	0.0897	0.0909	0.0445	-0.0326	0.038	0.0615	0.0344	0.0553	0.00348	0.0579	-0.00953	-0.188	-0.0251	0.00379	-0.0229	-0.143	0.0456	0.0896	0.111	0.169	-0.11	0.0137	0.0447	0.175	0.521	0.598	0.605	0.616	0.526	0.567	0.556	0.521
CN(C)C[C@@H]1CCn2cc(c3ccccc32)C2=C(C(=O)NC2=O)c2cn(c3ccccc23)CCO1	0.148	0.0748	0.0024	-0.0699	0.292	0.306	0.226	0.249	0.0588	0.0867	-0.0102	-0.214	0.041	0.0997	0.0496	-0.0383	0.0704	0.125	0.141	0.173	0.448	0.48	0.458	0.49	0.423	0.561	0.581	0.582	0.462	0.539	0.554	0.545
O=C(O)C(=O)O.[NH-]C1CCCCC1[NH-].[Pt+2] (centres undefined) [Oxaliplatin (Eloxatin)]	0.138	0.113	-0.0491	-0.0738	0.613	0.565	0.489	0.46	0.335	0.288	0.293	0.22	-0.171	-0.0865	-0.121	-0.155	0.123	0.163	0.223	0.284	0.675	0.638	0.604	0.608	0.6	0.598	0.621	0.626	0.453	0.516	0.534	0.531
COc1cccc2c1C(=O)c1c(O)c3c(c(O)c1C2=O)C[C@@](O)(C(C)=O)C[C@@H]3O[C@H]1C[C@H](N)[C@H](O)[C@H](C)O1 [Daunorubicin HCl (Daunomycin HCl)]	0.144	0.147	0.0841	0.0306	0.971	0.975	0.98	0.983	0.109	0.134	0.15	0.0495	0.569	0.743	0.857	0.915	0.21	0.265	0.341	0.415	0.978	0.982	0.984	0.987	0.833	0.844	0.868	0.902	0.87	0.915	0.94	0.96
Cc1ccc(NC(=O)c2cccc(C(C)(C)C#N)c2)cc1Nc1ccc2ncn(C)c(=O)c2c1	0.0487	0.00122	-0.0179	-0.0294	0.157	0.159	0.087	0.137	-0.0415	-0.0437	-0.0355	-0.0473	-0.346	-0.245	-0.279	-0.339	0.00759	0.0624	0.11	0.17	0.173	0.189	0.164	0.263	0.556	0.622	0.643	0.651	0.432	0.547	0.564	0.563
CC[C@H](Nc1ncnc2[nH]cnc12)c1nc2cccc(F)c2c(=O)n1-c1ccccc1	-0.00827	-0.000402	-0.0211	0.0544	0.567	0.374	0.289	0.263	-0.102	-0.203	-0.182	-0.255	0.424	0.204	0.175	0.0639	-0.0906	-0.0707	-0.0592	0.0112	0.507	0.287	0.217	0.234	0.367	0.448	0.484	0.5	0.575	0.541		
